Drawing on the supplement of paper PMC10849652, this text covers log2 fold change for 24 targets.

Of roughly 7,900 targets only a part is listed; those with a hit were picked by preference. About 0.6% of all pairs of compound and target were hits. A number with no mark means an inactive call.

What all share (test): log2 fold change, soluble protein after heating vs DMSO (PISA); higher = thermal stabilisation; K562 cells, 10 uM, 30 min; active = over 0.2 and 3.5 SD of the protein, either way, in both replicates (recomputed)
Compound in assay [1]: C1=CC=C(C=C1)[C@H](COC2=CC3=C(C=C2)NC(=O)N3)NC(=O)C4=CC=CN(C4=O)CC5=CC(=C(C=C5)F)F
The procedure, abridged:
(§1)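 Soluble protein was quantified by TMTpro 16plex LC-MS/MS after channel sums were equalised. It was obtained as the supernatant after 21,000xg for 90 min from pooled aliquots of K562 cells (2×10^6 cells/mL, 10 μM compound, 30 min) heated for 3 min across 48°C-58°C and extracted in PBS with 0.5% NP-40 at 4°C. Thermal stability values are relative to control samples and come from duplicates. They are given as log2 fold changes.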

Compound in assay [2]: CC1=C(SC2=C1C(=N[C@H](C3=NN=C(N32)C)CC(=O)N)C4=CC=C(C=C4)Cl)C
In a few lines:
as §1

Compound in assay [3]: CC1=C2C(=CC=C1)N=C(N(C2=O)C3=CC=CC=C3C)CN4C=NC5=C(N=CN=C54)N
The procedure, abridged:
as §1

Compound in assay [4]: Cc1sc2c(c1C)C(c1ccc(Cl)cc1)=N[C@@H](CC(=O)OC(C)(C)C)c1nnc(C)n1-2
The procedure, abridged: as §1

Compound in assay [5]: c1ccc([C@@H]2C[C@H]2NC2CCNCC2)cc1
The procedure, abridged: as §1

Sequence of UniProt Q8N684 (Q8N684 whole entry, looked up): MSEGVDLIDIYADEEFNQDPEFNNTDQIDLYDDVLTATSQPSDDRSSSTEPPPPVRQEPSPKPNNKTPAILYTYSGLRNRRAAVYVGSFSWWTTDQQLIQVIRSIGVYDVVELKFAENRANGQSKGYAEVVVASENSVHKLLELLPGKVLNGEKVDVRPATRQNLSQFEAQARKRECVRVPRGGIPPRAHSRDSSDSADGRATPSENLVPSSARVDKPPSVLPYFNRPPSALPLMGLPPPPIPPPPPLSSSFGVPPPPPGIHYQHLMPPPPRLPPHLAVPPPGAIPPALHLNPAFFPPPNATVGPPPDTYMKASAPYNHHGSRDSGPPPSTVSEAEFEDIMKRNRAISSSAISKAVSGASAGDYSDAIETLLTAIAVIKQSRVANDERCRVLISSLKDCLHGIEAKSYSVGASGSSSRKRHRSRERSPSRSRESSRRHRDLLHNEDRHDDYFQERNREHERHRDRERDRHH
Sequence of UniProt Q00535 (Q00535 whole entry, looked up): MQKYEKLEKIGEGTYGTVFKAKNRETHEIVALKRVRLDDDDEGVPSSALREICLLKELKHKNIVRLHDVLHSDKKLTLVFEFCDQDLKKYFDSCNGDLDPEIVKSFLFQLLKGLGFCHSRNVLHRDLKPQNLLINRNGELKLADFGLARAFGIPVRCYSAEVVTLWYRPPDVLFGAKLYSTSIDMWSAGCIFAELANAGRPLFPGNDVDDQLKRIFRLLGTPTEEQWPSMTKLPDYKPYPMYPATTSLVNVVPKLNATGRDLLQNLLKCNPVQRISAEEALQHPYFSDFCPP
Sequence of UniProt P08174 (P08174 whole entry, looked up): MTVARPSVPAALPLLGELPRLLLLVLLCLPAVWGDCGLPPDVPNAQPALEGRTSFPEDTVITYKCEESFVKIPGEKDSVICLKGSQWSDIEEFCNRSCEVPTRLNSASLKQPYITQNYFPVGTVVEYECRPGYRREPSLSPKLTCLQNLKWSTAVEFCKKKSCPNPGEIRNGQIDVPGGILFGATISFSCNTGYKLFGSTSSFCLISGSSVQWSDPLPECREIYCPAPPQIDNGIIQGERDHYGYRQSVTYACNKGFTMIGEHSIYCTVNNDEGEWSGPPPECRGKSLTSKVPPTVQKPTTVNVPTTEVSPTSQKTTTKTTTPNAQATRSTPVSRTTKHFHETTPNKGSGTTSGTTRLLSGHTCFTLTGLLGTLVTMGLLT
Sequence of UniProt Q5VT25 (Q5VT25 whole entry, looked up): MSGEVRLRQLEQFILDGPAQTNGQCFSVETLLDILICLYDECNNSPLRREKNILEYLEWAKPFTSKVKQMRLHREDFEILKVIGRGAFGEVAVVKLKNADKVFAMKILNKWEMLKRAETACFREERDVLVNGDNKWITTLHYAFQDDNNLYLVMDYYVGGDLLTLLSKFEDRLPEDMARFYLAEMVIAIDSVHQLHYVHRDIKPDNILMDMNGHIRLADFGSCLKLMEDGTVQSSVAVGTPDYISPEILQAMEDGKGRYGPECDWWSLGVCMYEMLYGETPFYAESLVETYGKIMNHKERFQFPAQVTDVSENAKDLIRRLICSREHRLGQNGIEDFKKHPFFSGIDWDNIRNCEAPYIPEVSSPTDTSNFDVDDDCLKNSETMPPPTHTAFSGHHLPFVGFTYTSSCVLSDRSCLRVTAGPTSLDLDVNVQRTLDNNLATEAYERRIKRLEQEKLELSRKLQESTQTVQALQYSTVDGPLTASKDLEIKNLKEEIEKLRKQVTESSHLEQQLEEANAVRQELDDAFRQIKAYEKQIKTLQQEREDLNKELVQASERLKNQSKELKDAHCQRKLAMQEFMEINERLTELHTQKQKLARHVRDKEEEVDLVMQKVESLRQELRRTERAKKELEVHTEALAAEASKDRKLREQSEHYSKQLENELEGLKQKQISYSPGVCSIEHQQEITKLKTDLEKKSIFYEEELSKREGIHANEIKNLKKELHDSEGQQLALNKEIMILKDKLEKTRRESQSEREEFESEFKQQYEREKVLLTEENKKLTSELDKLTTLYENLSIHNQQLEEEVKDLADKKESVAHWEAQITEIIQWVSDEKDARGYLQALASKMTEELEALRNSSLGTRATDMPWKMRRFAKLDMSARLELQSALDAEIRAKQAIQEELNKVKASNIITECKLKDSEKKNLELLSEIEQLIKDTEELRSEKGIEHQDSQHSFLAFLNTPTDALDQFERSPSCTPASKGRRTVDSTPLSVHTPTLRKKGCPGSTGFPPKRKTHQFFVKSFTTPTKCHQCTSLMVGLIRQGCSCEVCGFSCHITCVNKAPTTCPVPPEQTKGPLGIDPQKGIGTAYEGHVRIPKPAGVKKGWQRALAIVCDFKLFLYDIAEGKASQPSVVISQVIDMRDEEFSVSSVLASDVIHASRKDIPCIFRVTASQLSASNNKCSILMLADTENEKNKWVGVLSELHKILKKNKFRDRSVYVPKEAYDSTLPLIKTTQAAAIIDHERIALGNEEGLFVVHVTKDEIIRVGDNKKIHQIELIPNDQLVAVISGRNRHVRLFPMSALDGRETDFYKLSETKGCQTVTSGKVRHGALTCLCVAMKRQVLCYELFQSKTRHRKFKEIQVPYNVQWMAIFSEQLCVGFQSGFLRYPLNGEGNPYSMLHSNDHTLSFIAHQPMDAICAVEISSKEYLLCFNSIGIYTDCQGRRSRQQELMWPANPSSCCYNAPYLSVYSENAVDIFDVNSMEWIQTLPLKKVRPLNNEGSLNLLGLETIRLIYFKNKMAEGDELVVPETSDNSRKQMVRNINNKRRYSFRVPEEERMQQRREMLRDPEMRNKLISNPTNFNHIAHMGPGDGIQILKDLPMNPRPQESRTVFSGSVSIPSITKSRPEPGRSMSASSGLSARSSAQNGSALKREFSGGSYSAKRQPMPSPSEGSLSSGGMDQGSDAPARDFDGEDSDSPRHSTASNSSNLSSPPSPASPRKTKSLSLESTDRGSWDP
Sequence of UniProt P83916 (P83916 whole entry, looked up): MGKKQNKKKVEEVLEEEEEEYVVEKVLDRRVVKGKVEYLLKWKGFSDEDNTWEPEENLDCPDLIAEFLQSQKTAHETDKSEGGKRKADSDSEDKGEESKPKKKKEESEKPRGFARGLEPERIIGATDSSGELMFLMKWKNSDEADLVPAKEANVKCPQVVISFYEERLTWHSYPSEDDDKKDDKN
Sequence of UniProt Q9UHN6 (Q9UHN6 whole entry, looked up): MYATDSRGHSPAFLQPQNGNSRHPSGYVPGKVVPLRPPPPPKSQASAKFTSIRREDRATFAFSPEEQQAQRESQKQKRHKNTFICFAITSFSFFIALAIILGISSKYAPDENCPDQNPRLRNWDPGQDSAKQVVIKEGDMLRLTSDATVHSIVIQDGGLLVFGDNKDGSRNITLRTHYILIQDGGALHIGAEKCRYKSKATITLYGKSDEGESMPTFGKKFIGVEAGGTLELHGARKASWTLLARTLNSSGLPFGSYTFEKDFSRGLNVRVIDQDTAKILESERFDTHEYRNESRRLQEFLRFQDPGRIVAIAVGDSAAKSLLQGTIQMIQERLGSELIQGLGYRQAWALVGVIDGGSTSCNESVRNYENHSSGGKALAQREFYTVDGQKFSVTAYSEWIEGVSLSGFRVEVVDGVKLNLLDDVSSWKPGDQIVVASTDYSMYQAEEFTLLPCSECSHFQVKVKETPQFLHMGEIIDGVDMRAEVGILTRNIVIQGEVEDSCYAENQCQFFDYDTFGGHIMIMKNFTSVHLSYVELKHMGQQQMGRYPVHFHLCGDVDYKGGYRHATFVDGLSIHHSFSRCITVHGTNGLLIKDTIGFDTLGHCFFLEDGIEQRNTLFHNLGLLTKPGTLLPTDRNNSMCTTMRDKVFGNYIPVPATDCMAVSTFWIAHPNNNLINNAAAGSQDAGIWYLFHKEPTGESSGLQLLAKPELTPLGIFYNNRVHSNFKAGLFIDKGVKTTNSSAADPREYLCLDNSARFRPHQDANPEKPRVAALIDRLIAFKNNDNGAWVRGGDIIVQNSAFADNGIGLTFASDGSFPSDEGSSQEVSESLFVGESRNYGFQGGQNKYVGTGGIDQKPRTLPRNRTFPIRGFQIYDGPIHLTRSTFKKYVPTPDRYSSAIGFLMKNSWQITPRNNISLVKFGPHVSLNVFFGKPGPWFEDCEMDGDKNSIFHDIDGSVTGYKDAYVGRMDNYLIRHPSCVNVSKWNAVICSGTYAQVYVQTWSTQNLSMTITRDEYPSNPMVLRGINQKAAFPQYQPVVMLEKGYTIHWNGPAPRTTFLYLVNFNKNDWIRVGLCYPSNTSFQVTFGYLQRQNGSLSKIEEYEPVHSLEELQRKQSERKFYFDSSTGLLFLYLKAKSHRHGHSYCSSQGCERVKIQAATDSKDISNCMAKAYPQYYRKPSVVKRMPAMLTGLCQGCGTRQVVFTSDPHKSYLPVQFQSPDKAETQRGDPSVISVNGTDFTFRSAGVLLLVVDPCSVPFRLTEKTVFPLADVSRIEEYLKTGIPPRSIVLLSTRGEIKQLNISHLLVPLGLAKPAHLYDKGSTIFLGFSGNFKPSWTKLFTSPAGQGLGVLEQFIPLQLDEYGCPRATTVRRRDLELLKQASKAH
Sequence of UniProt P86791 (P86791 whole entry, looked up): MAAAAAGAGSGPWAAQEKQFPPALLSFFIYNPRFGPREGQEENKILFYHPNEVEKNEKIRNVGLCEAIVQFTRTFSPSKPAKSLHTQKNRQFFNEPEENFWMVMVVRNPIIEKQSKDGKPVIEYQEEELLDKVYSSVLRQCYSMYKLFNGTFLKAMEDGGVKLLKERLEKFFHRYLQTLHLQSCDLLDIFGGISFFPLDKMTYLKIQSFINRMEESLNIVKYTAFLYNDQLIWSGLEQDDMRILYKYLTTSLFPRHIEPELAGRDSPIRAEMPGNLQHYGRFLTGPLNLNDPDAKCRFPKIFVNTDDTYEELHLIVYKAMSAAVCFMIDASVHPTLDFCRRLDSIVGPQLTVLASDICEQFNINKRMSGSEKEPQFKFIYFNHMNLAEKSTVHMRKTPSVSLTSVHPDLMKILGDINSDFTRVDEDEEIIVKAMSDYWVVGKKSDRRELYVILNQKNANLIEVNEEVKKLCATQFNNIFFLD
Sequence of UniProt P61024 (P61024 whole entry, looked up): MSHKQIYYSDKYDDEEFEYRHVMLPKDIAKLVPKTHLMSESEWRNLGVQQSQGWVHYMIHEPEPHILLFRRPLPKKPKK

Take CAMSAP1 isoform 3 (UniProt Q5T5Y3): the log2 fold change is -0.06 in assay [1]; 0.083 in assay [2]; 0.221 in assay [3]; 0.016 in assay [4]; 0.02 in assay [5].

CLN8 (UniProt Q9UBY8): the log2 fold change in assay [1] is 0.121; in assay [2] it was 0.042; in assay [3], -0.067; in assay [4], 0.043; in assay [5] it was -0.057.

On to CD55 isoform 7 (UniProt P08174), for which the log2 fold change was 0.026 in assay [1]; -0.058 in assay [2]; -0.009 in assay [3]; -0.066 in assay [4]; -0.049 in assay [5].

CKS1B (UniProt P61024): the log2 fold change in assay [1] is -0.004; in assay [2], 0.056; in assay [3] it was 0.024; in assay [4], -0.067; in assay [5], -0.02.

CBS (UniProt P35520): the log2 fold change in assay [1] was -0.029; in assay [2], 0.07; in assay [3] it was 0.016; in assay [4], -0.014; in assay [5], -0.026.

As for CHAC2 (UniProt Q8WUX2), the log2 fold change in assay [1] was -0.036; in assay [2] it was -0.034; in assay [3], -0.034; in assay [4] it was 0.008; in assay [5], 0.027.

For CEMIP2 (UniProt Q9UHN6), the log2 fold change is -0.03 in assay [1]; -0.017 in assay [2]; 0.08 in assay [3]; -0.04 in assay [4]; 0.081 in assay [5].

Take CD81 (UniProt P60033): the log2 fold change in assay [1] was -0.083; in assay [2], -0.013; in assay [3], -0.035; in assay [4], 0.03; in assay [5], 0.109.

Consider CFAP36 isoform 2 (UniProt Q96G28), for which the log2 fold change in assay [1] is -0.042; in assay [2], 0.01; in assay [3], 0.383 (active); in assay [4] it was -0.009; in assay [5], -0.158.

Turning to CDC42BPA isoform 6 (UniProt Q5VT25), the log2 fold change in assay [1] was -0.101; in assay [2], -0.039; in assay [3] it was 0.083; in assay [4], 0.031; in assay [5], 0.069.

As to COX5B (UniProt P10606), the log2 fold change in assay [1] is 0.015; in assay [2], 0.104; in assay [3], -0.006; in assay [4] it was -0.126; in assay [5], -0.099.

Regarding CRYM-AS1 (UniProt A6NIL9), the log2 fold change was -0.295 in assay [1]; 0.037 in assay [2]; 0.297 in assay [3]; -0.201 in assay [4]; -0.002 in assay [5].

Turning to CCDC82 (UniProt Q8N4S0), the log2 fold change is -0.018 in assay [1]; 0.056 in assay [2]; 0.033 in assay [3]; 0.043 in assay [4]; 0.004 in assay [5].

Take CETN3 (UniProt O15182): the log2 fold change in assay [1] was 0.019; in assay [2], -0.055; in assay [3] it was 0.109; in assay [4] it was 0.008; in assay [5] it was -0.014.

For CHKA (UniProt P35790), the log2 fold change was -0.055 in assay [1]; -0.023 in assay [2]; 0.124 in assay [3]; -0.004 in assay [4]; 0.19 in assay [5].

With CCZ1 (UniProt P86791), the log2 fold change was 0.011 in assay [1]; 0.009 in assay [2]; 0.02 in assay [3]; 0.017 in assay [4]; -0.024 in assay [5].

In the case of CBX1 (UniProt P83916), the log2 fold change in assay [1] is 0.003; in assay [2], 0.026; in assay [3], 0.023; in assay [4], -0.003; in assay [5] it was 0.031.

Take CEP128 (UniProt Q6ZU80): the log2 fold change in assay [1] was -0.039; in assay [2], 0.099; in assay [3], 0.216; in assay [4], 0.104; in assay [5], 0.041.

Consider CDK5 (UniProt Q00535), for which the log2 fold change in assay [1] is -0.015; in assay [2] it was 0.087; in assay [3], -0.003; in assay [4], -0.023; in assay [5], -0.005.

For CLCN3 (UniProt P51790), the log2 fold change in assay [1] is 0.01; in assay [2] it was 0.025; in assay [3], 0.064; in assay [4], -0.107; in assay [5] it was 0.056.

Take CMTR1 (UniProt Q8N1G2): the log2 fold change was -0.008 in assay [1]; 0.033 in assay [2]; 0.07 in assay [3]; -0.009 in assay [4]; -0.04 in assay [5].

Take CLPTM1L (UniProt G5E9Z2): the log2 fold change in assay [1] was -0.22; in assay [2], 0.148; in assay [3], -0.012; in assay [4] it was -0.07; in assay [5], -0.1.

Turning to COMT (UniProt P21964), the log2 fold change in assay [1] is 0.024; in assay [2] it was 0.142; in assay [3], 0.09; in assay [4] it was -0.028; in assay [5], -0.038.

Consider CPSF7 isoform 3 (UniProt Q8N684), for which the log2 fold change in assay [1] was 0.007; in assay [2], 0.013; in assay [3], -0.012; in assay [4], 0.017; in assay [5], -0.013.
